Experimental findings from PubChem BioAssay AID652257 (The Scripps Research Institute Molecular Screening Center, 2013) are described below.

The structures appear in SMILES notation. About 4,800 (1.3%) of roughly 370,000 compounds were called active. The full list was thinned out, with actives kept by preference. Unmarked numbers belong to inactive results.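 How the source made its calls: active means inhibition above about 21% made by adding two undisclosed values (limit read from the data); inactive means the rest.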

For this assay, the target named is Protein arginine N-methyltransferase 1 (Homo sapiens) (UniProt Q99873). Kind of assay: PRMT1 methyltransferase inhibitors, primary screen, biochemical, fluorescence polarization (AID 652257). Conditions: recombinant PRMT1, activity-based probe fluorescence polarization; at 2.79 µM; stronger effect = higher value. In general terms: In fluorescence polarisation assays a small probe gives low polarisation when free and higher when bound to something large.
Protein arginine N-methyltransferase 1 (Homo sapiens), sequence (Q99873 whole entry, looked up): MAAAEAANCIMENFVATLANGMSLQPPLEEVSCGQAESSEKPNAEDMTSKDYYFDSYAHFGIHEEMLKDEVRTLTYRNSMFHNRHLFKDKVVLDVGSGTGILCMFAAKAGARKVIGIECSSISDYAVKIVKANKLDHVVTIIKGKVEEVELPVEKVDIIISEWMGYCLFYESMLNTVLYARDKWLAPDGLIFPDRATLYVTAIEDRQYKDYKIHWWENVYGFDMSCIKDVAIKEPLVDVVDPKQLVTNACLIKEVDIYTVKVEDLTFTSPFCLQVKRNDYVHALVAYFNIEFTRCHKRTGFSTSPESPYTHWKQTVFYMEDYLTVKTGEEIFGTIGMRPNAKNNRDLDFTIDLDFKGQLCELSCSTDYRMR
For orientation: inhibition means the drop in the measured response relative to a control, in per cent. For `O=C(COc1ccccc1O)NC1CCCC1`, the inhibition was 3.06%. As to `Cc1cc(Br)cn2c(Cc3cccc(F)c3)c(-c3cccc(Br)c3)nc12`, the inhibition is -2.69%. For `O=C(CSc1nnc(-c2ccccn2)n1-c1ccc(Cl)cc1)Nc1ccccc1-c1ccccc1` the value was 0.72%; for `COc1cc(NC(=O)CSC(=S)N2CCCC2)c(OC)cc1Cl`, 8.65%; for `O=C(CNC(=O)c1ccccc1)OC(C(=O)Nc1cc([N+](=O)[O-])ccc1F)c1ccccc1` (stereo unspecified), -5.95%. For `C=CCC(NCc1ccco1)c1ccc(OC)cc1` (stereo unspecified) the value was -0.85%; for `CCOc1cccc(/C=N/N2C(=O)CSC2=S)c1O`, 63.6% (active); for `Cc1ccc(-n2c(SCC(=O)Nc3ccc(S(=O)(=O)Nc4nccs4)cc3)nnc2-c2ccncc2)cc1`, -1.23%. For `CC(=O)OC1CCC2C3CCC4=C(CC(F)C(=O)C4)C3CCC12C` (stereo unspecified) the value was -4.66%; for `COc1cccc(-c2nn(-c3ccccc3)cc2/C=C(\C#N)C(=O)NCCCn2ccnc2)c1`, -2.79%.

In the case of `CCC[C@H]1C(=O)CC[C@@]23CCCN2C(=O)CCC[C@@H]13`, the inhibition was 1.57%. For `Cc1ccc(-n2c(SCC(=O)Nc3cccc4ccccc34)nnc2-c2ccco2)cc1` the value was 1.53%. As for `Cn1c(=O)c2cn(-c3cccc4ccccc34)cc2n(C)c1=O`, the inhibition was -1.91%.

On to `CCC(C)c1ccc(NC(=S)N2CCCC2)cc1` (stereo unspecified), for which the inhibition is 2.33%. Consider `O=C(CSc1cccc[n+]1[O-])c1ccc(-c2ccccc2)cc1`, for which the inhibition was 39.5% (active). Consider `Cc1nc2ccc(S(=O)(=O)NCC(=O)NCCN3CCCCC3C)cc2s1` (stereo unspecified), for which the inhibition was -0.17%. `COc1ccccc1OCCC(=O)OCC(=O)NCc1ccccc1`: the inhibition is 0.43%. For `O=C(NCc1cccs1)C1CCN(S(=O)(=O)c2ccccc2[N+](=O)[O-])CC1` the value was -2.52%. Take `CCCOc1ccc(C(=O)C(CCC(CNCC)C(=O)c2ccc(OCCC)cc2)CNCC)cc1` (stereo unspecified): the inhibition was -1.8%. For `COc1ccccc1-n1c(-c2cc(-c3ccco3)[nH]n2)n[nH]c1=S` the value was 35.1% (active); for `Cc1c(C#N)c(NC(=O)c2ccccc2)n(Cc2ccccc2)c1C`, -3.16%.

In the case of `O=S(=O)(c1ccc(SCc2ccccc2)nc1)N1CCCCCC1`, the inhibition was -2.5%.

As to `COc1ccc(CN2CCN(Cc3cn(C)nc3-c3ccccc3)CC2CCO)c(C)c1C` (stereo unspecified), the inhibition is 0.32%. For `CN(Cc1ccc(F)cc1)C(=O)COc1ccc2ccccc2c1` the value was 6.77%; for `O=c1ccc2c(-c3ccccc3S(=O)(=O)O)c3ccc(O)c(O)c3oc-2c1O`, 66.9% (active); for `CCOc1ccc(-c2nc(C)sc2CC(=O)O)cc1`, 4.47%. For `COC(=O)C[C@@H]1CC[C@@H]2[C@@H](COc3ccc(NC(=O)Nc4ccc(F)c(F)c4)cc3C(=O)N2C)O1` the value was -0.15%. With `COc1ccc(C(=O)NN2C(=O)C3C(c4ccccc4)C=CC(c4ccccc4)C3C2=O)cc1` (stereo unspecified), the inhibition is -3.24%. For `Cc1sc(NC(=O)C2C3CCC(O3)C2C(=O)O)c(C(=O)OC(C)C)c1-c1ccc(Cl)cc1` (stereo unspecified) the value was 22.5% (active). As to `COc1c(Br)cc2c(C)c(C(=O)N3CCOCC3)oc2c1Br`, the inhibition is -2.82%. In the case of `Cc1ccnc(SC2CC(=O)N(c3ccccc3)C2=O)n1` (stereo unspecified), the inhibition was 8.05%.

For the compound `COC(=O)C[C@H]1CC[C@H]2[C@H](COc3ccc(NC(=O)C4CC4)cc3C(=O)N2C)O1`, the inhibition was 1.52%.

Take `COCCNC(=O)Nc1ccc2nc(-c3ccco3)c(-c3ccco3)nc2c1`: the inhibition is 88.9% (active). For `C=CCn1c2c(c3ccccc31)CCC2` the value was 0.09%; for `CC(C)CNS(=O)(=O)CC1NCCc2ccccc21` (stereo unspecified), 4.3%; for `COc1ccc(NC(=O)CN(C)C(=O)c2cc(-c3ccc(C)o3)nc3ccccc23)cc1`, 26.9% (active). With `COc1cccc(/C=C/C(=O)OCC(=O)N2CCCc3ccccc32)c1`, the inhibition is -0.48%. For `COc1ccccc1CNC(=O)C1CCN(S(=O)(=O)c2ccc3c(c2)CC(C)N3C(=O)C2CC2)CC1` (stereo unspecified) the value was 0.46%; for `Cc1sc2nc(CSCC(=O)Nc3c(Cl)cccc3Cl)[nH]c(=O)c2c1C`, 13.1%. Turning to `COc1ccc(Cc2nnc(SCC(=O)N(c3ccccc3)C(C)C)n(N)c2=O)cc1`, the inhibition was -6.66%. For `CC(NC(=O)Nc1ccccc1)C(c1cccs1)N1CCN(c2ccccc2)CC1` (stereo unspecified) the value was 0.36%; for `Cc1ccnc(-n2sc3ccccc3c2=O)n1`, 90.7% (active). `O=C(O)c1ccc(NN=CC2=C(N3CCOCC3)/C(=C/c3ccccc3)CC2)cc1`: the inhibition was 23.8% (active). For `O=S1(=O)c2c(cccc2N2CCSCC2)Oc2ccccc2CN1Cc1cn(Cc2ccc(F)cc2)nn1` the value was -0.69%; for `O=C(C1CCCN1S(=O)(=O)c1ccccc1)N1CCc2ccccc2C1` (stereo unspecified), -6.97%; for `CCc1ccccc1NC(=O)CSc1nnc(-c2cccs2)o1`, -1.47%. Consider `O=C(CSc1nnc(C2CC2)n1Cc1ccccc1)Nc1cccnc1Cl`, for which the inhibition was 4.21%. Turning to `CC(C)(C)c1ccc(CSc2nnc(-c3cccs3)o2)cc1`, the inhibition is -1.14%. For `S=c1[nH]nc2c3c4c(sc3ncn12)CCCC4` the value was 40.6% (active); for `O=C(COC(=O)c1ccccc1C(=O)N1CCN(c2ccccc2)CC1)NCc1ccccc1`, 12.8%. As for `Cc1cccc(-n2c(N)c(C(=O)N3CCN(C)CC3)sc2=S)c1`, the inhibition was 78.2% (active). For `O=C(Nc1cccc(F)c1)c1coc(=O)c(Br)c1` the value was 5.43%. For `O=C(O)CCC(=O)N(Cc1ccccc1)Cc1ccccc1` the value was -4.57%; for `COc1ccc(Cl)cc1C(=O)NNC(=S)NC(=O)/C=C/c1ccco1`, -3.9%; for `O=C(Nc1ccc(F)cc1)c1cccnc1N1CCOCC1`, 0.36%. Regarding `O=C(NCc1ccc(F)cc1F)[C@@H]1CCCN1C(=O)[C@@H]1CCCN1C(=O)c1cccc(Cl)c1`, the inhibition was -3.37%. For `O=C(COC(=O)COc1cc(Cl)c(Cl)cc1Cl)NC1CC1` the value was 0.44%; for `O=S1(=O)c2c(cccc2N2CC[C@H](O)C2)O[C@@H]2CCN1C2`, -1.77%.

Regarding `CN(C)S(=O)(=O)c1cccc(-c2nn(-c3ccccc3)cc2/C=C2\SC(=S)N(CC(=O)O)C2=O)c1`, the inhibition is 28.2% (active).

Turning to `N#CC1=C(N)Oc2[nH]c(=S)[nH]c(=O)c2C12C(=O)Nc1ccccc12` (stereo unspecified), the inhibition was 37.2% (active).

`O=C(C1=C(O)C(=O)N(c2ncccn2)C1c1cccs1)c1ccco1` (stereo unspecified): the inhibition is -1.95%. For `CC(=O)NC1C(Oc2ccc(C=O)cc2)OC(COC(C)=O)C(OC(C)=O)C1OC(C)=O` (stereo unspecified) the value was -2.72%.

Regarding `CCOCCCNC(=S)N1CCC(NC(=O)C2CCCCC2)CC1`, the inhibition is 4.18%. For `Cc1ccccc1CN1CCCCC(NC(=O)c2cccc(C#N)c2)C1=O` (stereo unspecified) the value was 1.34%; for `O=C1CC[C@@]23CCCN2C(=O)CCC[C@H]3[C@H]1Cc1ccccc1`, 2.04%; for `C=CCn1c(=S)[nH]c2scc(-c3ccco3)c2c1=O`, 38.1% (active). `O=C(O)c1[nH]c2ccccc2c1C(c1cccc(O)c1)c1c(C(=O)O)[nH]c2ccccc12`: the inhibition is -1.91%. Regarding `COc1ccc(C(=O)CSc2nnc(-c3cnccn3)n2-c2ccc(C)cc2)cc1`, the inhibition is -1.24%. Take `CC(=O)Nc1ccc(NS(=O)(=O)c2cc(C)sc2C)cc1`: the inhibition was 3.68%.

As to `Cc1cccc(NC(=O)c2cc3c(C)nn(-c4ccccc4)c3s2)c1`, the inhibition was -4.86%.

As to `CC(C)CNc1cccc2c1S(=O)(=O)N(Cc1cn(Cc3ccccc3C(F)(F)F)nn1)Cc1ccccc1O2`, the inhibition was 2.58%. Turning to `CCN1/C(=C/C(=S)Nc2ccccc2)Sc2ccccc21`, the inhibition was 64.6% (active).

Take `Cc1cc(NC(=O)COC(=O)/C=C/c2ccc(C)o2)no1`: the inhibition is 5.65%. Regarding `c1ccc2c(C[n+]3csc4ccccc43)cccc2c1`, the inhibition was 31.2% (active). For `Cn1c(C(=O)NCCCN2CCCCC2)cc2sccc21`, the inhibition was -0.77%. `COc1ccc(CSc2nnc(-c3cccc(C)c3)n2C)cc1`: the inhibition is 8.96%. In the case of `COCCNC(=S)Nc1cc(S(=O)(=O)N2CCOCC2)ccc1N1CCCCC1`, the inhibition is 29.6% (active). For `O=C(CSc1nc2ccccc2n1Cc1ccccc1)NNC(=S)Nc1ccccc1` the value was 1.31%; for `COc1cc2c(=O)n(C)c3ccccc3c2cc1OC`, 0.5%; for `C=CCN1C(=O)[C@@H](CC(=O)N2CCN(C(=O)OCC)CC2)[C@]2(C(=O)OCC)CCCCC/C=C/12`, 2.76%. `CCOC(=O)c1csc(NC(=O)C2CCCN(S(=O)(=O)c3ccc(Cl)s3)C2)n1` (stereo unspecified): the inhibition is -5.11%.

As for `Cc1cc(C)c(NC(=O)CN2CCOCCOCCOCCOCC2)c(C)c1`, the inhibition was -1.78%.

As to `COc1ccc(S[C@]2(C(=O)N(C)C)CC(=O)N(c3ccc(OC)cc3)[C@@H]2c2ccc(OC)cc2)cc1`, the inhibition is -1.57%. For `CC(C)NC(=O)C(c1ccc(F)cc1)N(C(=O)CCC(=O)Nc1ccccn1)c1ccccc1F` (stereo unspecified) the value was -0.59%; for `COc1cc2c(cc1OC)C(Cc1cc(OC)c(OC)cc1[N+](=O)[O-])=NCC2`, 8.89%; for `CC(C)CNC(=O)OCc1cn(Cc2ccc(F)cc2)nn1`, -6.07%.
